Measured values reported in PubChem BioAssay AID1259372 (The Scripps Research Institute Molecular Screening Center, 2018).
About 760 (16%) of roughly 4,700 compounds were called active. These entries were drawn from the full list. Values without a mark were called inactive.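 The calls were made as follows: active = inhibition above a cutoff derived from the DMSO control wells (cut at about 28% in these data); inactive = the rest.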

biological target: Microphthalmia-associated transcription factor (Homo sapiens) (UniProt O75030); assay: MITF inhibitors, retest of hits, confirmation, biochemical, AlphaScreen, triplicate (AID 1259372); conditions: AlphaScreen MITF homodimerization, biotin/His-MITF beads; at 2.6 µM; active compounds read high
Sequence (O75030 whole entry, looked up): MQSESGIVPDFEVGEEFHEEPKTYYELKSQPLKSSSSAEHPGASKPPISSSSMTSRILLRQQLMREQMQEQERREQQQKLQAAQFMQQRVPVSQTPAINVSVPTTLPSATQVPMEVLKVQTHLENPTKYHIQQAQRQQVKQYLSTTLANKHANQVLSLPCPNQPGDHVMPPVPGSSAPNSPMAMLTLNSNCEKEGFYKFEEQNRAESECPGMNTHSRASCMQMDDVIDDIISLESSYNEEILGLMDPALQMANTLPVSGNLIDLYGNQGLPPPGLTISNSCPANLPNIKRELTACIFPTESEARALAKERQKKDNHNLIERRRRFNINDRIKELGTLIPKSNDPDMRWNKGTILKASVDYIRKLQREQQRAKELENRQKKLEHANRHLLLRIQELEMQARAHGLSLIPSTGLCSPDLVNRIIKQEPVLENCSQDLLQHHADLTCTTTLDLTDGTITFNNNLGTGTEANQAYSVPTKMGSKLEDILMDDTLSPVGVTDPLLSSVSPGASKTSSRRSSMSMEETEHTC

Row | SMILES | inhibition
1 | CC(C)c1ccc(C2/C(=C(/O)c3ccccc3)C(=O)C(=O)N2CCN(C)C)cc1 (stereo unspecified) | 4.9%
2 | c1ccc(-c2ccccc2OCCNCCN2CCOCC2)cc1 | 16.9%
3 | CCC(C)NCCOCCOc1cc(C)cc(C)c1C (stereo unspecified) | -6.95%
4 | CN1CCN(CCC(=O)N/N=C/c2ccsc2)CC1 | -0.75%
5 | COc1cc(Nc2ncnc3c2nc(N2CCOCC2)n3C(C)C)cc(OC)c1OC | -3.35%
6 | COc1ccc(-c2nc(Nc3cc(OC)c(OC)c(OC)c3)c3[nH]cnc3n2)cc1 | 14%
7 | CCOc1cccc(C2C(C(=O)OCCOc3ccccc3)=C(C)NC3=C2C(=O)CCC3)c1 (stereo unspecified) | 2.03%
8 | COc1cccc(OC)c1C(=O)N1CCN(Cc2cccnc2)CC1 | -5.41%
9 | CCOc1ccc(OCCCCNCCO)cc1 | 10.6%
10 | CCc1cccc(OCCOCCn2ccnc2)c1 | 0.99%
11 | Cc1cccc(CSc2n[nH]c(=O)[nH]c2=O)c1 | -2.69%
12 | COc1ccc(Br)cc1CN1CCN(CCOCCO)CC1 | -4.85%
13 | CC1CCN(S(=O)(=O)c2ccc(Cl)c(C(=O)Nc3ccccc3[N+](=O)[O-])c2)CC1 | 16.1%
14 | O=C(Cc1cccs1)N/N=C\C=C\c1ccco1 | 79.7% (active)
15 | Cc1nc2sc(C(c3ccccc3Cl)N3CCC4(CC3)OCCO4)c(O)n2n1 (stereo unspecified) | 13.8%
16 | COc1ccc(OCCn2ccnc2C)cc1 | -1.1%
17 | Cn1c(=O)oc2cc(S(=O)(=O)N3CCC(C(=O)NC(C)(C)C)CC3)ccc21 | -16.9%
18 | Cc1ccc(NC(=O)COC(=O)CCC(=O)Nc2sc3c(c2C(N)=O)CCC3)cc1F | 87.4% (active)
19 | COc1ccc(CN2CCN(Cc3cc(OC)ccc3OC)CC2)cc1 | -1.47%
20 | c1ccc(-n2cc(CN3CCOCC3)c(-c3ccc4c(c3)OCCO4)n2)cc1 | 13.2%
21 | COc1ccc(C2C(C(C)=O)=C(C)N=C3SCC(=O)N32)c(OC)c1 (stereo unspecified) | -3.48%
22 | COc1ccc(OC)c(CN2CCN(Cc3ccc(Cl)cc3)CC2)c1 | 7.55%
23 | Fc1ccc(CN2CCN(C3CCCC3)CC2)cc1 | 5.12%
24 | CCSc1ccccc1C(=O)N1CCN(c2ccc(-c3ccccn3)nn2)CC1 | 111% (active)
25 | CN1CCN(CCOCCOc2ccccc2Cl)CC1 | 6.9%
26 | O=C(C1CCN(Cc2nc3ccccc3[nH]2)CC1)N1CCN(c2ccccn2)CC1 | 0.24%

Row | SMILES | inhibition
27 | O=c1c2ccccc2ncn1CCCCOc1ccccc1F | 15.3%
28 | Cc1cnc(NCc2ccc3c(c2)OCO3)nc1Nc1ccccc1 | -0.48%
29 | CCN(C(=O)Cc1nc(N)n[nH]1)C1(C(=O)Nc2ccc(C)cc2)CCCCC1 | 81.1% (active)
30 | CCOc1ccc(CN2CCN(C(=O)c3cccc(Cl)c3)CC2)cc1 | -0.91%
31 | COc1ccc(CNCC2CN(CC(C)C)CCO2)cc1 (stereo unspecified) | 10%
32 | CCCCCCOC(=O)c1cc(C(=O)OCCCCCC)c(C)nc1C | -4.67%
33 | Nc1ccc(S(=O)(=O)O)c2cc(S(=O)(=O)O)cc(O)c12 | 42.7% (active)
34 | CCN1CCN(CC(=O)N/N=C/c2cccc(Cl)c2)CC1 | 2.25%
35 | N#C/C(=C/c1ccc(-c2ccc3c(c2)C(=O)NC3=O)o1)C(=O)O | 6.58%
36 | Cc1nc(NC(=O)c2cc(Br)ccc2Cl)sc1C | 11%
37 | CCCS(=O)(=O)N1CCN(C(C)C)CC1 | 10.5%
38 | O=[N+]([O-])c1ccc(OCc2nnc(SCCN3CCOCC3)n2-c2ccccc2)cc1 | 2.94%
39 | CC1CCCCC1NC(=O)CSc1nnc(-c2ccncc2)n1CCCN(C)C (stereo unspecified) | 8.82%
40 | Cc1cccnc1NC(=O)CSc1nnc(COc2ccc(C(C)C)cc2)n1C | 5.99%
41 | CC(=O)c1cccc(N2C(=O)c3cccnc3C2=O)c1 | 0.46%
42 | CC(=O)N1CCN(C(=O)c2ccc(N3CC4CC(C3)c3cccc(=O)n3C4)c(NC(=O)c3cccnc3)c2)CC1 (stereo unspecified) | -11.6%
43 | CSc1ccc(CN2CCN(Cc3cccc(Oc4ccccc4)c3)CC2)cc1 | 6.75%
44 | COc1ccc(C(CNCc2cc(=O)oc3cc4c(cc23)CCC4)N2CCOCC2)cc1 (stereo unspecified) | 10.3%
45 | CCN1CCN(CCCCOc2ccccc2F)CC1 | 6.76%
46 | CCC(C)c1ccccc1NC(=O)CN(C)CC(=O)Nc1ccccc1SC (stereo unspecified) | -6.92%
47 | O=C(O)CCCCC1SCC2NC(=O)NC21O (stereo unspecified) | 116% (active)
48 | CCOc1cc(CN2CCN(Cc3ccccn3)CC2)ccc1OC | 13.2%
49 | O=C(CCC(=O)OCc1ccc(Cl)cc1)Nc1ccc([N+](=O)[O-])cc1 | 13.1%
50 | C=CCNC(=O)c1sc(=S)n(CC)c1N | 0.63%
51 | C[C@@H](OCc1ccccc1)[C@@H]1NC(=O)[C@H]2CN(C(=O)Nc3cccc(F)c3)CCN2C1=O | 68.9% (active)
52 | COc1cccc(CN2CCC(C(=O)NCCc3ccccc3)CC2)c1 | 8.72%

Row | SMILES | inhibition
53 | CC(=O)N1CCN(CC(=O)Nc2ccc(C)c(F)c2)CC1 | -10.5%
54 | COc1ccc2c(c1)CC(C(=O)Nc1ccc(-c3cn[nH]c3)cc1OCC(N)=O)CO2 (stereo unspecified) | 40.3% (active)
55 | CCN(Cc1ccccc1)Cc1ccc([N+](=O)[O-])cc1 | -4.11%
56 | COc1cc(CN2CCN(C(=O)C(c3ccccc3)c3ccccc3)CC2)cc(OC)c1OC | 5.49%
57 | COC(=O)c1cccc(NS(=O)(=O)c2ccc3ccccc3c2)c1C | 1.98%
58 | O=C1c2ccccc2C(O)N1Cc1ccccc1Cl (stereo unspecified) | -9.08%
59 | COc1cc(CN2CCN(Cc3ccco3)CC2)c([N+](=O)[O-])cc1OC | 16.3%
60 | CSc1ccc(CN2CCN(S(=O)(=O)c3ccc([N+](=O)[O-])cc3)CC2)cc1 | 19.9%
61 | Cc1ccc(C(C)C)c(OCC#CCN2CCNCC2)c1 | 7.61%
62 | O=C(NN1C(=O)c2ccccc2C1=O)c1cccc(F)c1 | -16%
63 | O=C(c1cccs1)N1CCC(N2CCN(Cc3ccccc3)CC2)CC1 | 1.58%
64 | COC(=O)c1sc(NC(=O)c2ccccc2C)c(C#N)c1C | -8.1%
65 | Fc1cccc(CN2CCN(C3CCC(c4ccccc4)CC3)CC2)c1 (stereo unspecified) | 11.2%
66 | NS(=O)(=O)c1cccc(NC(=O)COc2ncnc3sc(-c4ccccc4)cc23)c1 | 13.3%
67 | CC1CCC2C(=O)N(c3ccc(I)cc3)C(=O)C2C1 (stereo unspecified) | -5.9%
68 | COc1ccc(CN2CCN(Cc3cc(OC)c(OC)c(OC)c3)CC2)cc1 | 1.87%
69 | COc1cc(CN2CCN(Cc3ccc(OC)c(OC)c3)CC2)cc(OC)c1 | 4.54%
70 | O=C(Nc1ccc(-c2ccncc2)c(C(F)(F)F)c1)C1COc2ccccc2O1 (stereo unspecified) | 42.5% (active)
71 | Cc1cc(NC(=O)CNCCCN(C)C)no1 | 2.39%
72 | COc1ccc2c(c1)CC(C(=O)Nc1ccc(-c3cn[nH]c3)cc1OCc1ccccc1)CO2 (stereo unspecified) | 56% (active)
73 | COc1cc(CN(CCN(C)C)Cc2ccccc2)cc(OC)c1 | 15.3%
74 | COc1ccc(OC)c(CN2CCN(Cc3ccccc3OC)CC2)c1 | 10.6%
75 | CCCS(=O)(=O)N1CCN(Cc2cccc(Cl)c2)CC1 | 4.65%
76 | CCN(CC)CC(=O)Nc1c2c(nc3ccccc13)N(c1cccc(C)c1)CC2 | -3.54%
77 | CCCn1c(C)cc(-c2csc(NC(=O)Cc3ccsc3)n2)c1C | 21.7%
78 | COc1ccc2c(c1)CC(c1nc(Nc3ccc4cnccc4c3)c3ccccc3n1)CO2 (stereo unspecified) | 58.2% (active)

Row | SMILES | inhibition
79 | COc1ccc(CN2CCN(C3CCC(C)CC3)CC2)c(OC)c1OC (stereo unspecified) | 2.96%
80 | CCN1CCN(CC(O)COc2cccc(C(=O)OC)c2)CC1 (stereo unspecified) | -4.86%
81 | O=C(Nc1ccc2c(c1)OCO2)C(c1ccccc1)N(Cc1ccccc1)Cc1ccccc1 (stereo unspecified) | -3.96%
82 | CCCCC(=O)NCc1ccc(F)cc1 | 17.4%
83 | CC(C)(C)NCC(=O)Nc1c2c(nc3ccccc13)N(Cc1ccccc1)CC2 | 18.3%
84 | CC(NCCCN1CCOCC1)C(=O)Nc1ccccc1 (stereo unspecified) | 5.64%
85 | COCc1nc2ccccc2n1CCc1noc(-c2ccco2)n1 | 6.8%
86 | O=C(CNCc1ccc(F)cc1)Nc1ccc(N2CCCC2)cc1 | 17.1%
87 | COc1ccc(OCCCC(=O)Oc2ccc(OC)cc2)cc1 | 4.29%
88 | CCOc1ccccc1N1CCN(Cc2cc(OC)c(O)c([N+](=O)[O-])c2)CC1 | 32.4% (active)
89 | CCN1CCN(CCOCCOc2ccc([N+](=O)[O-])cc2)CC1 | 3.04%
90 | Cc1cccc(NC(=O)CNCCN2CCCCC2)c1C | 7.31%
91 | COc1cccc(CN2CCN(C/C=C/c3ccccc3)CC2)c1OC | 2.33%
92 | C/C(N)=C(/C#N)C(=O)COC(=O)c1c2c(nc3ccccc13)/C(=C/c1ccco1)CC2 | 90.7% (active)
93 | COc1ccc(CN2CCN(Cc3ccccc3C)CC2)c(OC)c1OC | -1.26%
94 | c1cncc(CCNc2ccc3ncc(-c4cc5ccccc5o4)n3n2)c1 | 2.68%
95 | C1=CC2CC1CC2CN1CCN(Cc2c[nH]c3ccccc23)CC1 (stereo unspecified) | -0.81%
96 | CC(=O)NS(=O)(=O)c1ccc(-c2ccc(C=C(C#N)C#N)o2)cc1 | -19.5%
97 | OCCOCCN1CCN(Cc2ccc(Cl)cc2)CC1 | 1.57%
98 | COC(=O)CSc1nc(C2CC2)nc2ccccc12 | 5.56%
99 | COC(=O)C1(C)NC(c2ccc(C)cc2)C2C(=O)N(c3ccc(F)cc3)C(=O)C21 (stereo unspecified) | 11.8%
100 | COc1cc(CN2CCN(Cc3ccc(Cl)cc3)CC2)c([N+](=O)[O-])cc1OC | 5.78%
101 | C=CCn1c(SCC(=O)Nc2nc3ccccc3s2)nc(O)cc1=O | -1.3%
